# Screens deposited in PubChem by several laboratories.
# Shown are actives, neighbours in structure and some others; about 2.4% of the full set was active somewhere.
# PfM18AAP inh-1 = PfM18AAP inhibitors, malaria aminopeptidase, primary screen, biochemical, QFRET, recombinant enzyme | inhibition, % at 7.35 µM | H-Glu-NHMec fluorogenic cleavage | 1.2% of 290,000 active;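 active means inhibition above the campaign mean inhibition over all tested compounds plus 3 SD, cut at about 28% in these data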;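 further: 0% = plate median of test compound wells and 100% = 2 mM ZnCl2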
# CR mimetic SO = reduction of superoxide in aged yeast, primary screen, HTS. S. cerevisiae aged cells, superoxide DHE fluorescence; hits give low values. superoxide response (% of plate mean), % at 10 µM. 0.18% of 330,000 active. AID 2690, 2010;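 active means superoxide response under a set limit, about three screen SD below normal, cut at about 65% in these data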;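 further: yeast aged for seven days with compound at 30 °C before DHE staining; 100% = average MFI of all compound-treated wells on the plate with controls excluded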
# APOBEC3G inh = APOBEC3G DNA deaminase inhibitors, primary screen, biochemical, fluorescence, single-stranded DNA substrate, uHTS. DNA dC->dU-editing enzyme APOBEC-3G (Homo sapiens), Q9HC16. recombinant A3G, ssDNA deamination FAM/TAMRA fluorescence. 0.28% of 330,000 active. inhibition, % at 20 µM;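 active means inhibition of at least 40% at 20 µM, with no more than 30% in the related APOBEC3A deaminase screen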;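 further: plate controls were DMSO wells with A3G for no effect and wells lacking A3G enzyme for full effect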
# PfG6PD inh = PfG6PD enzyme inhibitors, primary screen, biochemical, fluorescence intensity, uHTS; 0.78% of 350,000 active; glucose-6-phosphate dehydrogenase-6-phosphogluconolactonase (Plasmodium falciparum 3D7); inhibition, % at 20 µM; PfGluPho enzyme, NADPH resazurin-diaphorase fluorescence;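 active means inhibition reaching at least a set limit at 20 µM in the primary screen, cut at about 59% in these data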;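 further: 0% = DMSO wells with substrate and 100% = DMSO wells lacking glucose-6-phosphate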
# APOBEC3A inh = APOBEC3A ssDNA deaminase inhibitors, primary screen, selectivity assay for APOBEC3G inhibitor project, biochemical, FAM/TAMRA oligo cleavage fluorescence. 0.41% of 330,000 active. inhibition, % at 20 µM. recombinant A3A, FAM/TAMRA ssDNA deamination fluorescence;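 active means at least 40% inhibition at 20 µM here, with at most 30% in a related deaminase screen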;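 further: plate controls were A3A with DMSO for no effect and wells lacking A3A enzyme for full effect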
# PfM18AAP inh-2 = PfM18AAP inhibitors, malaria aminopeptidase, confirmation, biochemical, QFRET, recombinant enzyme, triplicate; shares compounds with PfM18AAP inh-1; H-Glu-NHMec fluorogenic cleavage; inhibition, % at 7.35 µM; 28% of 2,400 active; AID 2170, 2009;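 active means mean inhibition over replicate wells above the hit cutoff set for the earlier primary screen, cut at about 29% in these data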;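 further: 0% = median of test compound wells and 100% = 2 mM ZnCl2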
# CTSL1 counter = cathepsin L1 inhibitors, retest, confirmation, counter-screen for PFM18AAP inhibitor project, biochemical, QFRET, triplicate; AID 2178, 2009; 2,400 tested, under 10 active; purified cathepsin L1, Z-Leu-Arg-MCA fluorescence; shares compounds with PfM18AAP inh-1; inhibition, % at 5.96 µM;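 active means average inhibition across replicates above the hit cutoff set in the earlier primary screen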;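 further: 0% = median of test compound wells and 100% = Z-Phe-Ala-diazomethylketone 1 µM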
# Target sequence (P07711 whole entry, looked up): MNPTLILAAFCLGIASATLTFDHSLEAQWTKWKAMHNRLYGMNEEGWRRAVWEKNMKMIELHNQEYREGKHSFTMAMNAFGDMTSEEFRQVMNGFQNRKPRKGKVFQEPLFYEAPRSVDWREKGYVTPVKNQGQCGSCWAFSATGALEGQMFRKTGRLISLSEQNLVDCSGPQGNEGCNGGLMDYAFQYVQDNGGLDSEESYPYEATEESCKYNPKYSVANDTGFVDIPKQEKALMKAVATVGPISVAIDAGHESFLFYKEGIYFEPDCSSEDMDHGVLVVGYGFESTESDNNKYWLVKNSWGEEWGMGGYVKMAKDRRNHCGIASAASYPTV
# * marks the source's active call; other numbers are inactive results; nt = no result given.
SMILES,PfM18AAP inh-1,CR mimetic SO,APOBEC3G inh,PfG6PD inh,APOBEC3A inh,PfM18AAP inh-2,CTSL1 counter
CCC(C)(O)c1[nH]c2ccc(C(=O)OC)cc2c1C (stereo unspecified),0.3,103.7,-3.9,-13.3,-1.2,nt,nt
COc1cccc2[nH]c3ccccc3c(=O)c12,5.2,96.7,-5.7,15.1,-5.6,nt,nt
c1ccc(-c2ncnc3ccccc23)cc1,nt,nt,nt,-6.6,nt,nt,nt
CC(C)NS(=O)(=O)c1ccc(NC(=O)C(C)OC(=O)CCC2CCCC2)cc1 (stereo unspecified),nt,80.3,-8.8,-2.6,-0.6,nt,nt
CCC(=O)NNc1nc2c(F)cc(F)cc2s1,44.2*,102.0,0.9,5.2,-1.1,13.1,-4.0
NC(=S)Nc1cccc2cccnc12,32.2*,99.3,11.4,16.3,3.0,0.7,2.1
O=c1nc(N/N=C/C=C/c2ccccc2)cn[nH]1,41.2*,103.5,-0.5,0.9,2.7,-1.2,3.6
CCCC(C)NC(=O)c1cc(C(=O)OC)cc([N+](=O)[O-])c1 (stereo unspecified),-2.2,112.3,-5.5,-14.3,-3.5,nt,nt
COc1ccc(OC)c(Nc2nc(=O)c3cccnc3s2)c1,54.2*,nt,nt,56.8,nt,26.0,-6.5
O=C(CCC(=O)c1ccc(F)cc1)Nc1cccc(Br)c1,5.9,117.8,-2.8,-6.5,-2.8,nt,nt
C/C(=N\Nc1ccc(Cl)c(C(=O)O)c1)c1cccc([N+](=O)[O-])c1,35.9*,99.7,29.2,10.8,18.5,-1.3,4.7
Cc1ccc(CCNC(=O)C2CCC(=O)N(Cc3ccccc3F)C2)o1 (stereo unspecified),-102.4,104.4,-3.5,23.6,0.0,nt,nt
O=C(NNc1cccc(Cl)n1)Nc1ccc(Cl)cc1,55.8*,84.2,-11.2,32.7,-3.6,35.8*,-2.4
CCCCN(C(=O)c1c(CC)noc1C)c1c(N)n(CCC)c(=O)[nH]c1=O,nt,89.6,-4.2,1.1,1.4,nt,nt
CC1CCN(C(=O)c2ncn3c2c(=O)[nH]c2ccc(Br)cc23)CC1,nt,nt,nt,-5.9,nt,nt,nt
CCN(CC)P(=O)(Nc1ccc([N+](=O)[O-])cc1)c1c(C)nn(CCC#N)c1NC(=O)c1ccc(Cl)cc1 (stereo unspecified),57.5*,113.9,4.0,9.6,2.7,8.0,-0.6
O=C(CSc1cccc2cccnc12)N/N=C/c1cccc(O)c1,10.6,91.3,-8.7,6.2,-1.6,nt,nt
C=CCC1NS(=O)(=O)O[C@H](CCCC)[C@@H]1O (stereo partly specified),-4.9,85.8,-9.0,10.6,1.3,nt,nt
Cc1cc(-c2ccc(/C=N/n3cnnc3)o2)c(C)c([N+](=O)[O-])c1,43.3*,102.7,-6.2,4.6,4.2,-12.1,2.7
CC1(C)CC(NC(=S)Nc2ccc(S(N)(=O)=O)cc2)CC(C)(C)N1,2.1,95.0,-3.4,19.7,-2.0,nt,nt
Oc1ccc(O)c(/C(=N/Nc2ccccc2)c2ccccc2)c1,44.7*,105.0,29.2,nt,-4.1,-80.0,-1.0
Oc1ccc(/C=N/N2CCN(C3c4ccccc4-c4ccccc43)CC2)cc1O,50.5*,78.0,-6.8,-21.1,0.9,35.6*,-4.6
CCCCCCCCC(=O)c1c(OC)oc(C=O)cc1=O,nt,nt,nt,-0.1,nt,nt,nt
Cc1cc(C)nc(NNC(=O)c2ccccc2O)n1,43.4*,90.0,-12.7,-40.7,-5.7,24.5,-7.8
CCC(/C=C1\Sc2ccc(OC)cc2N1CCO)=C\c1sc2ccc(OC)cc2[n+]1CCO,33.8*,99.8,7.6,53.6,8.1,-4.1,3.7
Cc1ccc(CN2CCN(/N=C/c3ccc(O)c(O)c3)CC2)cc1,63.7*,94.2,-2.6,44.7,7.8,37.8*,-0.6
Oc1ccc(/C=N/Nc2nccnc2Cl)c(O)c1,35.3*,106.7,-5.6,-23.9,2.5,-6.9,3.0
